For some assays here: Measured potencies and affinities stand elsewhere.
How the values were obtained:
Design in all cases: scale not given: direction of the effect not stated beside the values
[1] = biological target: Protein translocase subunit SecA (Escherichia coli (strain K12)) (UniProt P10408); test: Assay to Identify E. coli SecA ATPase Inhibitors; type: functional; settings: 30 µM
[2] = biological target: T1, Ubiquitin-activating enzyme e1, putative (Leishmania donovani (strain BPK282A1)) (UniProt E9BSI1); test: Leishmania donovani Ubiquitin Activating Enzyme (LdE1); type: functional; settings: 30 µM
T1 sequence (whole entry): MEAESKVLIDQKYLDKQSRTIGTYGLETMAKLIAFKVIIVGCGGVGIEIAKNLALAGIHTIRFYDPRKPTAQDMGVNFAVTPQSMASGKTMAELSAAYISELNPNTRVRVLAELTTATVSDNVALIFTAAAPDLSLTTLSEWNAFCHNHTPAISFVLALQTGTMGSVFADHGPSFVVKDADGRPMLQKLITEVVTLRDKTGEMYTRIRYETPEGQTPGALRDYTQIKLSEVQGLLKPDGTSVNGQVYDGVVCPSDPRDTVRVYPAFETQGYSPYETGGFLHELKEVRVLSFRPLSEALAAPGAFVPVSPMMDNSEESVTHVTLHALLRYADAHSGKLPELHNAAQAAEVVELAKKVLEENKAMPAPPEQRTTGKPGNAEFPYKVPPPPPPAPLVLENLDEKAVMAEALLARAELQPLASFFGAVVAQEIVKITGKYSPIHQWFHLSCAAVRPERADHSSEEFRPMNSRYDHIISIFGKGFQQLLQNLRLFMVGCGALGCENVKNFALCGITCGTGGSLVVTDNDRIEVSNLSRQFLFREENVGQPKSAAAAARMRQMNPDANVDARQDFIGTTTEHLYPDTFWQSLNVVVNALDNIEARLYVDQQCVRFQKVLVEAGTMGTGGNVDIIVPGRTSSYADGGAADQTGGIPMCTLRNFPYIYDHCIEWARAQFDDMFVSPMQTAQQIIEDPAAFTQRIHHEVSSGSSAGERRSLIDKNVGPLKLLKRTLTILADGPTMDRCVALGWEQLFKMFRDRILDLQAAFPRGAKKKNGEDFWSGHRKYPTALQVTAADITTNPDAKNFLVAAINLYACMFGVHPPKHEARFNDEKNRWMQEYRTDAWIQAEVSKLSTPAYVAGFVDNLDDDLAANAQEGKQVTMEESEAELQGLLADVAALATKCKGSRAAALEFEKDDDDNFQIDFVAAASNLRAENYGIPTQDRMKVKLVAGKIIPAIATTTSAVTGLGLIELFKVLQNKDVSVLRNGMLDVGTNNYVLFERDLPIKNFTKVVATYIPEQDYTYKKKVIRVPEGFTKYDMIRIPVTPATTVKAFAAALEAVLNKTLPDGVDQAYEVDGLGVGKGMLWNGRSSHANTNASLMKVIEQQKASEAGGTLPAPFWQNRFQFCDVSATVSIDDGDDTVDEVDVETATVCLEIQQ

[3] = biological target: AMP-activated protein kinase, AMPK (Homo sapiens) (UniProt P54646+O43741+P54619+Q9UGJ0+Q9Y478+Q13131+Q9UGI9); test: AMP-dependent Kinase enzyme assay. An in vitro enzyme assay that detects ADP turnover that is directly proportional to AMPK activity. This uses naive AMPK that is activated during the assay with MK-8722; type: functional; settings: 30 µM
[4] = biological target: Sialic acid-binding Ig-like lectin 9 (Homo sapiens) (UniProt Q9Y336); test: Hs-Siglec9 ALPHAscreen SOP 20170721; settings: 10 µM
Sequence of Sialic acid-binding Ig-like lectin 9 (Homo sapiens) (Q9Y336 whole entry): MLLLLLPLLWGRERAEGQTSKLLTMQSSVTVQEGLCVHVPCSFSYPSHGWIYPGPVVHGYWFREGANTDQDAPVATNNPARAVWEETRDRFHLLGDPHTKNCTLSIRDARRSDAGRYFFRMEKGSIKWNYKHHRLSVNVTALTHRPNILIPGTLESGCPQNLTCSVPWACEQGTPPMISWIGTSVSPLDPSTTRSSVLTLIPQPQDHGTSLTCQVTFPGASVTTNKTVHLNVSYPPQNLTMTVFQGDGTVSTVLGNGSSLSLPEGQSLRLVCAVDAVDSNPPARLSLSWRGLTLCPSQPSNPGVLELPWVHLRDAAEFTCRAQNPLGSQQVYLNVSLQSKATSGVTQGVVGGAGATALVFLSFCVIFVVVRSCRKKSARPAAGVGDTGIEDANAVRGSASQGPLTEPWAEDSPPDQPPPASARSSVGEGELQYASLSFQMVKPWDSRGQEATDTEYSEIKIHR

Trypanosoma cruzi = test: Trypanosoma cruzi phosphomannomutase and mannose-1-phosphate guanylyltransferase assay; type: functional; settings: 10 µM
[5] = biological target: T2, Arginase-2, mitochondrial (Homo sapiens) (UniProt P78540); test: in vitro enzyme assay to detect the production of urea directly proportional to the activity of Arginase II; type: functional; settings: 33.3 µM; note: in the data most compounds retested in dose-response had high values
T2 sequence (whole entry): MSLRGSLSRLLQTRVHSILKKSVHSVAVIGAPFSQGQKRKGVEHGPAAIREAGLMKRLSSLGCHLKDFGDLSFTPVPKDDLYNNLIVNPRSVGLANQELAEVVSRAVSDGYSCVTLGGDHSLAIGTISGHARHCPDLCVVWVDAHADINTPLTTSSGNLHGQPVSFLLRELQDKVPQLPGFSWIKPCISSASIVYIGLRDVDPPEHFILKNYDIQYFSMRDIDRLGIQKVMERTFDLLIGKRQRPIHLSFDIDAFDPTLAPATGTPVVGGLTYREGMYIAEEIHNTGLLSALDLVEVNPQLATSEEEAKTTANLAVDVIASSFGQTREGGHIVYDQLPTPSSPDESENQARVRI

[6] = biological target: T3, Proteasome subunit beta (Trypanosoma cruzi) (UniProt O96673); test: Trypanosoma cruzi proteasome chymotrypsin-like activity (TcProtChymo) assay.; note: in the data most compounds retested in dose-response had high values; type: functional; settings: 9.37 µM
T3 sequence (whole entry): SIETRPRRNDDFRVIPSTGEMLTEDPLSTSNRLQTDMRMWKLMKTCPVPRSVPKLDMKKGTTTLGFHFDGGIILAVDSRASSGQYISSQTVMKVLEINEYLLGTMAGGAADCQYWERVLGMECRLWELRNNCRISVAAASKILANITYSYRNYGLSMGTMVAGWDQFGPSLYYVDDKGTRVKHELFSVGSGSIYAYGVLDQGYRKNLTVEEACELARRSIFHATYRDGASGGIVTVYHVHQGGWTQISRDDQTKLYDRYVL

Homo sapiens = species on record: Homo sapiens; test: To identify inhibition of the IFN signalling (Jak-Stat) pathway via expression of an eGFP reporter gene under the control of an IFN-stimulated response element (ISRE) containing MxA promoter.; type: functional; settings: 30 µM
[7] = biological target: T4, Tyrosyl-tRNA synthetase, putative (Trypanosoma cruzi (strain CL Brener)) (UniProt Q4DSP6); test: Trypanosoma cruzi tyrosyl tRNA synthetase (TcYRS) _High Tyrosine SOP; type: functional; settings: 30 µM; note: in the data most compounds retested in dose-response had high values
T4 sequence (whole entry): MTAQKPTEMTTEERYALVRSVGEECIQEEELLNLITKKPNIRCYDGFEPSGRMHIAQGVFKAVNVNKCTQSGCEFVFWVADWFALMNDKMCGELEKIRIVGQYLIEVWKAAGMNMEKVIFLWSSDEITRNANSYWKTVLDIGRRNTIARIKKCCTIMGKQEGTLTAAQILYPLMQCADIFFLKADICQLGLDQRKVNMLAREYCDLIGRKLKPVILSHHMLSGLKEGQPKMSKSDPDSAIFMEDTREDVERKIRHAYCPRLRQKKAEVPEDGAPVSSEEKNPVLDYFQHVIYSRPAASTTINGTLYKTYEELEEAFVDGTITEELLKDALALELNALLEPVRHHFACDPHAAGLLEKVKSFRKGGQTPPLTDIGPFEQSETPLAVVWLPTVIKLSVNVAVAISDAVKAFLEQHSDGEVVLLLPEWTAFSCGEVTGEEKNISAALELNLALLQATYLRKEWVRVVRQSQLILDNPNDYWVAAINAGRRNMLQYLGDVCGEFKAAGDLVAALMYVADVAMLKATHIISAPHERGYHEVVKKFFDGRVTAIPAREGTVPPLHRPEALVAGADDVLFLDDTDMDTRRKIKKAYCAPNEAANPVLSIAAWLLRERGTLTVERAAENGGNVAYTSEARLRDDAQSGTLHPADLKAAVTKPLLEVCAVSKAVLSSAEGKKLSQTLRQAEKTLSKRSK

[8] = biological target: T4, Tyrosyl-tRNA synthetase, putative (Trypanosoma cruzi (strain CL Brener)); test: Trypanosoma cruzi tyrosyl tRNA synthetase (TcYRS) SOP; type: functional; settings: 30 µM
[9] = biological target: Chromo domain-containing protein 1 (Saccharomyces cerevisiae (strain ATCC 204508 / S288c) (Baker's yeast)) (UniProt P32657); test: ScCHD-1 Enzyme Inhibition Assay; type: functional; settings: 30 µM; note: in the data most compounds retested in dose-response had high values
Sequence of Chromo domain-containing protein 1 (Saccharomyces cerevisiae (strain ATCC 204508 / S288c) (Baker's yeast)) (P32657 whole entry, the tested form may be a part): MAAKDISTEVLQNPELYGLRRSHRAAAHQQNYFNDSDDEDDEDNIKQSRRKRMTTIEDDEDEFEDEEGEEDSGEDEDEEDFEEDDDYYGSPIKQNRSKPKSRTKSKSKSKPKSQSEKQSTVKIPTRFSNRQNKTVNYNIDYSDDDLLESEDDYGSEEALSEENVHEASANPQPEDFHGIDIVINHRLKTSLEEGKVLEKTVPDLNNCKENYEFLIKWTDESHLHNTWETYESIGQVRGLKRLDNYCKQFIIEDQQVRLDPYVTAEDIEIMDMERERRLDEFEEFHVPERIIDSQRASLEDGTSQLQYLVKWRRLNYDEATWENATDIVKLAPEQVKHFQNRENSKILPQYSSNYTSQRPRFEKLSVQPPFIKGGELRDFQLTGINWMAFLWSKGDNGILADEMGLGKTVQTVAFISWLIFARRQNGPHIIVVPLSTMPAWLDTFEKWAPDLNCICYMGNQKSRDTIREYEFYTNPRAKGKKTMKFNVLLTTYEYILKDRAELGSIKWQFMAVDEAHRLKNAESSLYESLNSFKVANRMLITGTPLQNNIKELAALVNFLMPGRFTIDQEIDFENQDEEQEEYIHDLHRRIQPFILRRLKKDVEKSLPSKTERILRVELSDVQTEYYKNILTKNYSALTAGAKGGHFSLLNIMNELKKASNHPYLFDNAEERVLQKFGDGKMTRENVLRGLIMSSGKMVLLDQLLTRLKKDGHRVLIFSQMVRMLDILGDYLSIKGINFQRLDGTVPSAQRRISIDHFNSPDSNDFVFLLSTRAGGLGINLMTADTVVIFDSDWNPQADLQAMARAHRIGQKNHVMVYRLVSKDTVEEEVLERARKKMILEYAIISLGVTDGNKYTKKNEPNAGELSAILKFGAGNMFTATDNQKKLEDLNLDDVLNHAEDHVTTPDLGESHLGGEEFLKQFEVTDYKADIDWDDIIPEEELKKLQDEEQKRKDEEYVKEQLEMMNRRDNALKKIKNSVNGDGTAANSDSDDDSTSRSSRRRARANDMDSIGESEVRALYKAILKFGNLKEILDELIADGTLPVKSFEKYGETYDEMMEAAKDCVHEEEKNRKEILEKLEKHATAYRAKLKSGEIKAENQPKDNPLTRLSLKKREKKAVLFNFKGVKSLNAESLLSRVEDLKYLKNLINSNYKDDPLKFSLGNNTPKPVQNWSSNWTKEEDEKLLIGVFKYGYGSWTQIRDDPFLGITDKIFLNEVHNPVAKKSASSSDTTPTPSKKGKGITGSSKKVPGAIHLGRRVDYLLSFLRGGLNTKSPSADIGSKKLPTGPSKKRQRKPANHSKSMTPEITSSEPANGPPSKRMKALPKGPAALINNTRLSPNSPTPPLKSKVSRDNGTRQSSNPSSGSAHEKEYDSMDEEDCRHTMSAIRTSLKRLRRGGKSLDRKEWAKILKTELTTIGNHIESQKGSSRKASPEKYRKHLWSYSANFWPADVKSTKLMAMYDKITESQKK

Sequence of Protein translocase subunit SecA (Escherichia coli (strain K12)) (P10408 whole entry): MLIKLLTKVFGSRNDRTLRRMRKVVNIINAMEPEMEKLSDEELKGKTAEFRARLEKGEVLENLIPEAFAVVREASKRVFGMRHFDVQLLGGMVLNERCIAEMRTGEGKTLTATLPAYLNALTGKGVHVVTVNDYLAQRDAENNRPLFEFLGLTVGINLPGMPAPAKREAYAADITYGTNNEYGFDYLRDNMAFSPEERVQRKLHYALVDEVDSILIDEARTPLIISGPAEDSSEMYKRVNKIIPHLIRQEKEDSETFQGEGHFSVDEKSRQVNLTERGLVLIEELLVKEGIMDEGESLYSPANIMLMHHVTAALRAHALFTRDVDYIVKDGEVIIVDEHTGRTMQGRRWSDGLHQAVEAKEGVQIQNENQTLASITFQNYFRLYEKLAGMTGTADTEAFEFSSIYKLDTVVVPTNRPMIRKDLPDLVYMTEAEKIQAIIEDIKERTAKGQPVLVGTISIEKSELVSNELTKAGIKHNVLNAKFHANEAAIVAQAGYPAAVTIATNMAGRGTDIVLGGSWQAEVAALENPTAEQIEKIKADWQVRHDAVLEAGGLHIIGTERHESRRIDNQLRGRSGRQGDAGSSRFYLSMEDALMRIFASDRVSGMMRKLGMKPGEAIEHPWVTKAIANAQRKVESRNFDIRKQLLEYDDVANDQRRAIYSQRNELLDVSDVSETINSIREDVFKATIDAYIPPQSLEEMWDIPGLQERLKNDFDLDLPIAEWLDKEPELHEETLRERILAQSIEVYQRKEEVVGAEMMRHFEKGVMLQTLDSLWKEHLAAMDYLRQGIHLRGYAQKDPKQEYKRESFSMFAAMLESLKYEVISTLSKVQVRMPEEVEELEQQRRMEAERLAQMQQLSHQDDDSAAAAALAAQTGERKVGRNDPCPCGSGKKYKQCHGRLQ

With `CN(C)c1cc(C(=O)NCCc2n[nH]c(=O)[nH]2)ccn1` the Percent Effect [1] was -2.65%, the Percent Effect [2] was 2.63% and the Percent Effect [3] was 5.52%. The Percent Effect [4] was 7.32%, the Percent Effect (Trypanosoma cruzi) was -0.487% and the Percent Effect [5] was 4.73%. The Percent Effect [6] was 7.38%, the Percent Effect (Homo sapiens) was 5.92% and the Percent Effect [7] was 3.19%. For the same compound, the Percent Effect [8] was 5.2% and the Percent Effect [9] was -2.56%.

`CN(c1cccnn1)C1CCN(C(=O)c2ccc3c(c2)COC3)CC1` was tested, and the Percent Effect [1] was -7.72%, the Percent Effect [2] was -44.2% and the Percent Effect [3] was 15.1%. It also gave a Percent Effect [4] of 5.38%, a Percent Effect (Trypanosoma cruzi) of 0.187% and a Percent Effect [5] of 2.85%. For the same compound, the Percent Effect [6] was 5.41%, the Percent Effect (Homo sapiens) was 9.98% and the Percent Effect [7] was 6.8%. The Percent Effect [8] was 12.2% and the Percent Effect [9] was -5.25%.

In the case of `CNC(=O)[C@@]12CCO[C@@H]1CCN(S(=O)(=O)c1cccnc1)C2`, the Percent Effect [1] is reported as -5.53%, the Percent Effect [2] is reported as 10.8% and the Percent Effect [3] is reported as 0.489%. The Percent Effect [4] was -1.11%, the Percent Effect (Trypanosoma cruzi) was 4.99% and the Percent Effect [5] was -3.5%. The Percent Effect [6] was 9.96%, the Percent Effect (Homo sapiens) was 4.96% and the Percent Effect [7] was 5.41%. The Percent Effect [8] was 12.8% and the Percent Effect [9] was 0.201%.

`CC(C)C1CN(C(=O)c2ccc(N3CCCC3)nc2)CCS1` (stereo not given) was tested, and the Percent Effect [1] was -4.92%, the Percent Effect [2] was 2.6% and the Percent Effect [3] was 0.107%. The Percent Effect [4] was 2.6%, the Percent Effect (Trypanosoma cruzi) was -0.492% and the Percent Effect [5] was 0%. It also gave a Percent Effect [6] of -1.17%, a Percent Effect (Homo sapiens) of -12.6% and a Percent Effect [7] of 4.3%. It also gave a Percent Effect [8] of 6.17% and a Percent Effect [9] of -1.7%.

`Cc1cc(C)c(CNC(=O)NCC(O)c2cccc(F)c2)c(=O)[nH]1` (stereo not given) was tested, and the Percent Effect [1] was -7%, the Percent Effect [2] was 7.89% and the Percent Effect [3] was 0.0351%. For the same compound, the Percent Effect [4] was 13.9%, the Percent Effect (Trypanosoma cruzi) was -0.0934% and the Percent Effect [5] was -3.96%. It also gave a Percent Effect [6] of 7.36%, a Percent Effect (Homo sapiens) of 7.32% and a Percent Effect [7] of 9.36%. For the same compound, the Percent Effect [8] was 13.6% and the Percent Effect [9] was -1.76%.

`COc1ccc(OC)c(CNCCc2cc(F)cc3c2OCOC3)c1` showed a Percent Effect [1] of -5.17%, a Percent Effect [2] of -6.94% and a Percent Effect [3] of -9.7%. For the same compound, the Percent Effect [4] was 2.47%, the Percent Effect (Trypanosoma cruzi) was 4.57% and the Percent Effect [5] was -3.09%. It also gave a Percent Effect [6] of 7.19%, a Percent Effect (Homo sapiens) of 4.72% and a Percent Effect [7] of 2.1%. It also gave a Percent Effect [8] of 2.56% and a Percent Effect [9] of -2.06%.

For `Cc1ccc(C#N)c(N2CCC(c3nccn3CCN(C)C)CC2)n1`, the Percent Effect [1] was -4.49%, the Percent Effect [2] was 2.67% and the Percent Effect [3] was 1.54%. For the same compound, the Percent Effect [4] was 4.68%, the Percent Effect (Trypanosoma cruzi) was -3.6% and the Percent Effect [5] was -2.08%. The Percent Effect [6] was 11.7%, the Percent Effect (Homo sapiens) was 12.9% and the Percent Effect [7] was 7.1%. It also gave a Percent Effect [8] of 11.1% and a Percent Effect [9] of -8.91%.

Compound `CCn1ncc2c1CCCC2NCc1ccc(OC)c(C)c1` (stereo not given) has a Percent Effect [1] of -7.95%, a Percent Effect [2] of 12.7% and a Percent Effect [3] of -10.6%. It also gave a Percent Effect [4] of 11.1%, a Percent Effect (Trypanosoma cruzi) of 7.08% and a Percent Effect [5] of -3.42%. For the same compound, the Percent Effect [6] was 1.23%, the Percent Effect (Homo sapiens) was 0.115% and the Percent Effect [7] was 4.43%. For the same compound, the Percent Effect [8] was 16.5% and the Percent Effect [9] was -6.17%.

`CSCC[C@H](N)C(=O)NCc1cc2n(n1)CCCN(C(=O)C1CCC1)C2` showed a Percent Effect [1] of -0.458%, a Percent Effect [2] of 6.94% and a Percent Effect [3] of -3.76%. For the same compound, the Percent Effect [4] was 1.43%, the Percent Effect (Trypanosoma cruzi) was 8.26% and the Percent Effect [5] was -0.442%. It also gave a Percent Effect [6] of 10.5%, a Percent Effect (Homo sapiens) of -24.3% and a Percent Effect [7] of 0%. For the same compound, the Percent Effect [8] was 12.8% and the Percent Effect [9] was -3.49%.

`CSCCC(=O)N1CCCC1c1ccsc1` (stereo not given) gave a Percent Effect [1] of 0.213%, a Percent Effect [2] of 9.72% and a Percent Effect [3] of 0.426%. For the same compound, the Percent Effect [4] was -10.9%, the Percent Effect (Trypanosoma cruzi) was -4.76% and the Percent Effect [5] was -1.32%. The Percent Effect [6] was 18.8%, the Percent Effect (Homo sapiens) was 30.2% and the Percent Effect [7] was 4.21%. The Percent Effect [8] was 0% and the Percent Effect [9] was 103%.

Source: ChEMBL document CHEMBL3988442, “University of Dundee, Small-Polar-MMV Screening Library” (2021)
